From PubChem BioAssay
VDR inhibitor = blocks the human vitamin D receptor; P11473; Potency, µM, without a hit: max response, negative = inhibition, most hits filed as inhibitors; AID 504847; actives 0.93% (n = 400,000); VDR-SRC2-3 peptide fluorescence polarization, 2 h
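After 23 nl compound addition and a short centrifugation, plates sat for 2 hours at ambient temperature; polarization of fluorescence then indicated loss of VDR binding to peptide SRC2-3.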
rTrxR1 inhibitor = inhibitors of rat thioredoxin reductase 1; Potency, µM (titrated, usually from 114 µM), for inactives: at the highest dose activity change, negative = inhibition, usual class: inhibitors; recombinant rTrxR1, NADPH fluorescence consumption, selenite substrate; O89049; AID 588453; actives 1% (n = 390,000); note: nearly all actives have a fitted effect of over 65% in size
Target sequence (O89049 whole entry, looked up): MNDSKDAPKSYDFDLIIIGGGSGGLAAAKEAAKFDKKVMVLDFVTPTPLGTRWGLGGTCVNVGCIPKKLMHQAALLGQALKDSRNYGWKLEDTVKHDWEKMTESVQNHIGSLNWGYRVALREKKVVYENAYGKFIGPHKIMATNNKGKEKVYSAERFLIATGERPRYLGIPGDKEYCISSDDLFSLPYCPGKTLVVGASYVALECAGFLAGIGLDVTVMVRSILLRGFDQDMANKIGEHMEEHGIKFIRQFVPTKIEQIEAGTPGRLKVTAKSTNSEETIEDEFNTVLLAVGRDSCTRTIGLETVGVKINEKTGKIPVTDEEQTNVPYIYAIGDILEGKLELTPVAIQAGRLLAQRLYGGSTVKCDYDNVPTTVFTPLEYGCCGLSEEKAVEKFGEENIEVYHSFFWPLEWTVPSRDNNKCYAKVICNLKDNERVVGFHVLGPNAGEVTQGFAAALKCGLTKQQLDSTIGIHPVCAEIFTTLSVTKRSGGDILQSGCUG
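Rat TrxR1 (90 nM in the dispensed reagent) was pre-reduced with 400 uM NADPH for 5 min at room temperature, then incubated with compound for 15 min. After 400 uM selenite was added, NADPH fluorescence (Ex 340/Em 450 nm) was followed for 8 min.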
IDH1 R132H inh = inhibitors of human mutant IDH1 R132H; O75874; IDH1-R132H enzyme, NADPH consumption, diaphorase/resazurin fluorescence; Potency, µM (doses to about 76.6 µM), for inactives: at the top dose activity change, negative = inhibition, usual class: inhibitors; actives 0.093% (n = 390,000); AID 602179; note: nearly all actives have a fitted effect of over 65% in size
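IDH1-R132H (0.5 ug/mL dispensed) in pH 7.5 Tris buffer was preincubated 30 min with compound, then given a substrate mix of 0.016 mM NADPH and 2 mM alpha-KG for 80 min at room temperature; remaining NADPH was read by diaphorase/resazurin fluorescence.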
TrxR1 substrate = substrates of rat thioredoxin reductase 1. Potency, µM (highest dose often 114 µM), without a hit: at the top dose activity change, negative = substrate turnover. actives 0.01% (n = 390,000). AID 588456. purified TrxR1 substrate turnover, NADPH consumption readout; note: nearly all actives have a fitted effect of over 50% in size
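Rat TrxR1, dispensed at 90 nM, was prereduced with 400 uM NADPH (final) for 5 min at ~22 deg C, then incubated with compound 15 min before 400 uM selenite. A first-read NADPH fluorescence drop versus no-compound background flagged substrates.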
Sfp inh = blocks B. subtilis Sfp PPTase activity | Q9F4F7 | actives 3.5% (n = 310,000) | Biochemical Sfp PPTase activity, qHTS | Potency, µM, without a hit: largest response in the series, negative = inhibition, most hits filed as inhibitors;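 note: the enzyme is Sfp with the accession as filed and its product quenches rhodamine fluorescence; 0% = enzyme reaction without inhibitor and -100% = no enzyme wells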
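With Hepes-Na pH 7.6 buffer containing 10 mM MgCl2, Sfp (15 nM) modified BHQ-2-YbbR (12.5 uM) using rhodamine-CoA (5 uM). Two reads 30 minutes apart at 525/598 nm yielded each well's rate.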
PLK1 PBD inh = blocks phosphopeptide binding to human PLK1 polo-box domain | AID 720504 | actives 2.8% (n = 360,000) | Plk1 PBD binding of FITC phosphopeptide, fluorescence polarization | P53350 | Potency, µM, for the others: max response, negative = inhibition, most hits filed as inhibitors; note: series mostly up to about 57 µM; nearly all actives have a fitted effect of over 65% in size
Active calls of the source: *; [ ] = another dose, or the depositor's remark. Shown are actives, neighbours in structure and some others; about 5.2% of the full set was active somewhere. Calls come from the whole dose curve; as a rule, active = well fitted curve in the direction sought with a large enough effect; inconclusive = small, poorly fitted or top-dose-only effect, or another doubt; inactive = no such curve, though single readings can be large; an effect the other way counts as inactive or inconclusive. Unless noted, % is set by controls: 0 for no effect and ±100 for the full control effect; potency is the fitted concentration of half-maximal effect.

Screening C[N+]1(CC(=O)c2ccc(Oc3ccccc3)cc2)CCOCC1 returned rTrxR1 inhibitor 5.8% and TrxR1 substrate 1.4%.
`CC(C)C(=O)N1c2nc(-c3ccco3)nn2C2(CCCCC2)[C@@H]2CCCC[C@@H]21` gave VDR inhibitor -6.7%, rTrxR1 inhibitor -10.4%, IDH1 R132H inh -4.7% and TrxR1 substrate -8.2%.
CCCCCN1C(C(=O)c2ccccc2)=C(NC(=O)c2ccccc2Cl)c2ccccc2S1(=O)=O was read as VDR inhibitor -9.5%, rTrxR1 inhibitor 22.1%, IDH1 R132H inh -7.2% and TrxR1 substrate -6.4%.
`CCC(CC)c1nnc(NC(=O)C2CC(=O)N(CCc3ccc(F)cc3)C2)s1` (configuration not stated) gave VDR inhibitor 79.4µM*, rTrxR1 inhibitor 4.3%, IDH1 R132H inh 0.5%, TrxR1 substrate -1.3%, Sfp inh 11.2µM* and PLK1 PBD inh 23.8µM*.
For O=C1NN(c2ccc(F)cc2)C(=O)/C1=C\c1cnn(-c2ccccc2)c1 the results were Sfp inh -0.5%.
For Cc1nn(-c2ccccc2)c(OC(=O)C(C)C)c1Sc1ccccc1 the results were VDR inhibitor 70.8µM*, rTrxR1 inhibitor 50.9%, IDH1 R132H inh -12.7% and TrxR1 substrate -3.8%.
Cc1cccc(N(C)S(=O)(=O)c2c(C)[nH]c(C)c2C(=O)N2CCCC2)c1 was read as VDR inhibitor -25.0%, rTrxR1 inhibitor 13.7%, IDH1 R132H inh 13.4%, TrxR1 substrate -1.2%, Sfp inh 10.7% and PLK1 PBD inh 23.8µM*.
For CC(C(=O)NCc1ccc(Cl)cc1)n1ccc2cc(S(=O)(=O)N3CCCCCC3)ccc21 (configuration not stated) the results were VDR inhibitor 1.7%, rTrxR1 inhibitor 30.8%, IDH1 R132H inh 18.3% and TrxR1 substrate 4.9%.
C=CCn1c(SCC(=O)Nc2cc(C)on2)nc2sc3c(c2c1=O)CCCC3 was read as VDR inhibitor 6.6%, rTrxR1 inhibitor 10.8%, IDH1 R132H inh 1.6%, TrxR1 substrate 2.7%, Sfp inh -2.7% and PLK1 PBD inh 26.7µM*.
`CN1CCN(c2cc(N3CCN(C(=O)c4ccco4)CC3)c3c4c(onc24)-c2ccccc2C3=O)CC1` gave VDR inhibitor -21.2%, rTrxR1 inhibitor -27.0%, IDH1 R132H inh 8.5%, TrxR1 substrate -5.7%, Sfp inh 15.8µM* and PLK1 PBD inh 27.2%.
O=C(Nc1ccc2oc(-c3cccnc3)nc2c1)c1ccc(-c2cccc(OC(F)(F)F)c2)o1 was read as VDR inhibitor -20.3%, rTrxR1 inhibitor inconclusive, IDH1 R132H inh -20.7% and TrxR1 substrate 15.2%.
O=C(Nc1cc(C(=O)Nc2ccccc2C(=O)O)cc(C(=O)Nc2ccccc2C(=O)O)c1)c1ccccc1 was read as VDR inhibitor inconclusive, rTrxR1 inhibitor -4.1%, IDH1 R132H inh 3.6%, TrxR1 substrate -4.7%, Sfp inh 5.3% and PLK1 PBD inh 21.2µM*.
`O=[N+]([O-])c1cc(Br)c(Nc2ccccc2)c([N+](=O)[O-])c1` gave VDR inhibitor inconclusive, rTrxR1 inhibitor 11.2µM*, IDH1 R132H inh 2.7%, TrxR1 substrate -1.1%, Sfp inh -7.6% and PLK1 PBD inh 29.9µM*.
`CC(C)CN(CCCNC(=O)c1cn(C)c2ccc(S(=O)(=O)N(C)C3CCCCC3)cc2c1=O)CC(C)C` gave VDR inhibitor -3.0%, rTrxR1 inhibitor 22.0%, IDH1 R132H inh 0.3% and TrxR1 substrate 3.6%.
CC(C)(C)NC(=O)CSc1ncnc2c1nnn2Cc1ccccc1Cl was read as VDR inhibitor inconclusive, rTrxR1 inhibitor -20.5%, IDH1 R132H inh 0.8%, TrxR1 substrate -9.4%, Sfp inh 3.3% and PLK1 PBD inh 26.7µM*.
`O=C(CCCCCn1c(=O)c2sccc2n(Cc2ccc(Cl)cc2)c1=O)NCc1ccc2c(c1)OCO2` gave VDR inhibitor 89.1µM*, rTrxR1 inhibitor 8.6%, IDH1 R132H inh -7.4% and TrxR1 substrate 0.6%.
`CC1=C(C(=O)Nc2ccc(Cl)cc2)C(c2cccs2)n2nc(SCc3cccc(Cl)c3)nc2N1` (configuration not stated) gave VDR inhibitor 2.0%, rTrxR1 inhibitor 19.5%, IDH1 R132H inh -20.3% and TrxR1 substrate 3.4%.
For Cc1nc2ccccn2c1-c1csc(Nc2cccc(C(=O)O)c2)n1 the results were VDR inhibitor -10.7%, rTrxR1 inhibitor -23.1%, IDH1 R132H inh -12.3%, TrxR1 substrate -8.5%, Sfp inh 79.4µM* and PLK1 PBD inh -3.8%.
Screening CCOC(=O)CNC(=O)CSc1nc(-c2ccccc2)ns1 returned VDR inhibitor inconclusive, rTrxR1 inhibitor 47.3%[57.1 µM], IDH1 R132H inh 8.2%, TrxR1 substrate -6.3%[57.1 µM], Sfp inh 17.8µM* and PLK1 PBD inh 13.4µM*.
N#Cc1cc2c(nc1SCc1ccncc1)CCC2 was read as VDR inhibitor -10.4%, rTrxR1 inhibitor -7.1%, IDH1 R132H inh 2.5%, TrxR1 substrate 5.3%, Sfp inh 50.1µM* and PLK1 PBD inh inconclusive.
For Cc1ccc(C(=O)c2ccc(C)cc2)cc1 the results were VDR inhibitor 20.7%, rTrxR1 inhibitor 6.4%, IDH1 R132H inh -6.8%, TrxR1 substrate -10.1%, Sfp inh 1.2% and PLK1 PBD inh 3.7%.
Cc1cc(C)n2nc(-c3cccnc3)nc2n1 was read as VDR inhibitor -6.7%, rTrxR1 inhibitor 13.2%[57.1 µM], IDH1 R132H inh 2.9%, TrxR1 substrate 5.9%[57.1 µM], Sfp inh 19.7% and PLK1 PBD inh 0.9%.
`CC(C)CCNC(=O)C1CCN(S(=O)(=O)c2ccc(-n3cnnn3)cc2)CC1` gave VDR inhibitor -5.6%, rTrxR1 inhibitor -12.9%[57.1 µM], IDH1 R132H inh 2.3%, TrxR1 substrate -5.8%[57.1 µM], Sfp inh -14.1% and PLK1 PBD inh -28.0%.
For Cc1cc2cc3c(cc2nc1SCC(=O)Nc1nc(C)c(C)s1)OCO3 the results were VDR inhibitor 4.3%, rTrxR1 inhibitor 4.3%, IDH1 R132H inh -2.4%, TrxR1 substrate 3.4%, Sfp inh 25.1µM* and PLK1 PBD inh -16.0%.
For O=C1OCCC1N(C(=O)C1CC1)c1cccc(Cl)c1 (configuration not stated) the results were VDR inhibitor -0.7% and Sfp inh -6.4%.
For O=C(NNc1ccccc1[N+](=O)[O-])Nc1cccc(Cl)c1 the results were VDR inhibitor 79.4µM*, rTrxR1 inhibitor 7.5%, IDH1 R132H inh -0.5%, TrxR1 substrate -7.4%, Sfp inh -11.4% and PLK1 PBD inh 21.2µM*.
`CN(C)c1ccnc2sc(C(=O)c3ccc(Br)cc3)c(N)c12` gave VDR inhibitor 3.9%, rTrxR1 inhibitor 13.1%[57.1 µM], IDH1 R132H inh 4.4%, TrxR1 substrate 10.0%[57.1 µM], Sfp inh -30.5% and PLK1 PBD inh -17.1%.
For COc1ccc(-c2oc3c(CC=C(C)C)c(O[C@H]4OC(CO)C(O)C(O)C4O)cc(O)c3c(=O)c2O[C@@H]2OC(C)C(O)C(O)C2O)cc1 (some centres not stated) the results were VDR inhibitor 7.0% and Sfp inh -2.6%.
For CC(=O)Oc1ccc(N2C(=O)C3C4C=CC(O4)C3C2=O)cc1 (configuration not stated) the results were VDR inhibitor -15.1%, rTrxR1 inhibitor 5.62µM*, IDH1 R132H inh 1.2%, TrxR1 substrate 13.0%, Sfp inh 35.5µM* and PLK1 PBD inh -11.7%.
